Measured values from PubChem BioAssay AID1159580 (chemical genetic matrix, 2015).
Values joined by “and” are separate entries in the source; they are usually repeats but may differ in a detail not shown here. Identical values can stand only once. Hit rate of the full screen: of about 5,500 compounds, about 2,000 (36%) were called active. Roughly 18% stayed inconclusive and do not appear here. Cut-off read from the data, not from the text of the source: active = normalized growth mostly below about 0.91 (no sharp cut-off); inconclusive = no clear call, values can overlap the other calls; inactive = mostly above about 0.92. The list shows a part of the results.

Assay: chemical genetic growth profiling, strain panel (AID 1159580);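 note: tested at 20 µM; growth read once vehicle control cultures reached saturation at 30 °C; 1 = growth at the plate median or of vehicle wells; lower values mean less growth of the strain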
Settings: growth OD

Measured: normalized growth

O=C(O)CC[N+](=O)[O-]
inactive: S. cerevisiae deletion strains, locus YJR075W, strain HOC1, active compounds read low 0.987 | S. cerevisiae deletion strains, locus YKL009W, strain mrt4, active compounds read low 0.971 | S. cerevisiae deletion strains, locus YKL068W, active compounds read low 0.978 | S. cerevisiae deletion strains, locus YKL085W, strain MDH1 (second series), active compounds read low 1.01 | S. cerevisiae deletion strains, locus YKL085W, strain MDH1, active compounds read low 1.01 | S. cerevisiae deletion strains, locus YKL160W, strain elf1, active compounds read low 1 | S. cerevisiae deletion strains, locus YKL190W, strain CNB1, active compounds read low 0.986 | S. cerevisiae deletion strains, locus YKR001C, strain vps1, active compounds read low 0.982 | S. cerevisiae deletion strains, locus YKR026C, strain gcn3, active compounds read low 1 | S. cerevisiae deletion strains, locus YKR091W, strain srl3, active compounds read low 0.993 | S. cerevisiae deletion strains, locus YLL001W, strain dnm1, active compounds read low 0.981 | S. cerevisiae deletion strains, locus YLL026W, active compounds read low 1.01 | S. cerevisiae deletion strains, locus YLL041C, strain sdh2, active compounds read low 1 | S. cerevisiae deletion strains, locus YLR027C, strain aat2, active compounds read low 1.01 | S. cerevisiae deletion strains, locus YLR039C, strain RIC1, active compounds read low 0.903 | S. cerevisiae deletion strains, locus YLR058C, strain SHM2, active compounds read low 0.991 | S. cerevisiae deletion strains, locus YLR102C, strain apc9, active compounds read low 0.979 | S. cerevisiae deletion strains, locus YLR113W, strain HOG1, active compounds read low 1.02 | S. cerevisiae deletion strains, locus YLR221C, strain rsa3, active compounds read low 1.03 | S. cerevisiae deletion strains, locus YLR258W, strain gsy2, active compounds read low 1.03 | S. cerevisiae deletion strains, locus YLR262C, strain YPT6 (second series), active compounds read low 0.989 | S. cerevisiae deletion strains, locus YLR262C, strain YPT6, active compounds read low 0.908 | S. cerevisiae deletion strains, locus YLR268W, strain sec22, active compounds read low 0.988 | S. cerevisiae deletion strains, locus YLR320W, strain mms22, active compounds read low 1.03 | S. cerevisiae deletion strains, locus YLR330W, strain CHS5, active compounds read low 0.982 | S. cerevisiae deletion strains, locus YLR342W, strain FKS1 (second series), active compounds read low 0.998 | S. cerevisiae deletion strains, locus YLR342W, strain FKS1, active compounds read low 1.01 | S. cerevisiae deletion strains, locus YLR357W, strain rsc2, active compounds read low 0.993 | S. cerevisiae deletion strains, locus YLR370C, strain arc18, active compounds read low 1 | S. cerevisiae deletion strains, locus YLR371W, strain rom2, active compounds read low 0.969 | S. cerevisiae deletion strains, locus YLR384C, strain iki3, active compounds read low 0.988 | S. cerevisiae deletion strains, locus YLR418C, strain cdc73, active compounds read low 1 | S. cerevisiae deletion strains, locus YML016C, strain PPZ1, active compounds read low 0.993 | S. cerevisiae deletion strains, locus YML032C, strain rad52, active compounds read low 0.973 | S. cerevisiae deletion strains, locus YML120C, strain ndi1, active compounds read low 0.999 | S. cerevisiae deletion strains, locus YML124C, strain tub3, active compounds read low 0.98 | S. cerevisiae deletion strains, locus YMR058W, strain fet3, active compounds read low 1.03 | S. cerevisiae deletion strains, locus YMR078C, strain ctf18, active compounds read low 0.976 | S. cerevisiae deletion strains, locus YMR125W, strain sto1, active compounds read low 0.988 | S. cerevisiae deletion strains, locus YMR129W, active compounds read low 0.996 | S. cerevisiae deletion strains, locus YMR205C, strain PFK2, active compounds read low 0.983 | S. cerevisiae deletion strains, locus YMR223W, strain ubp8, active compounds read low 0.977 | S. cerevisiae deletion strains, locus YMR231W, strain pep5, active compounds read low 0.986 | S. cerevisiae deletion strains, locus YMR263W, strain SAP30, active compounds read low 0.985 and 1 | S. cerevisiae deletion strains, locus YMR307W, strain GAS1, active compounds read low 0.924 | S. cerevisiae deletion strains, locus YNL067W, strain RPL9B, active compounds read low 0.991 | S. cerevisiae deletion strains, locus YNL071W, strain lat1, active compounds read low 1.01 | S. cerevisiae deletion strains, locus YNL128W, strain TEP1, active compounds read low 0.981 | S. cerevisiae deletion strains, locus YNL153C, strain GIM3, active compounds read low 0.994 | S. cerevisiae deletion strains, locus YNL175C, strain NOP13, active compounds read low 0.992 | S. cerevisiae deletion strains, locus YNL183C, strain NPR1, active compounds read low 0.953 | S. cerevisiae deletion strains, locus YNL197C, strain WHI3, active compounds read low 1.01 | S. cerevisiae deletion strains, locus YNL209W, strain ssb2, active compounds read low 1.01 | S. cerevisiae deletion strains, locus YNL224C, strain SQS1, active compounds read low 0.992 | S. cerevisiae deletion strains, locus YNL233W, strain BNI4, active compounds read low 1 | S. cerevisiae deletion strains, locus YNL248C, strain rpa49, active compounds read low 0.996 | S. cerevisiae deletion strains, locus YNL250W, strain rad50, active compounds read low 0.978 | S. cerevisiae deletion strains, locus YNL271C, strain bni1, active compounds read low 0.974 | S. cerevisiae deletion strains, locus YNL298W, strain CLA4, active compounds read low 0.98 | S. cerevisiae deletion strains, locus YNL307C, strain MCK1, active compounds read low 0.982 | S. cerevisiae deletion strains, locus YNL322C, strain KRE1 (second series), active compounds read low 0.989 | S. cerevisiae deletion strains, locus YNL322C, strain KRE1, active compounds read low 0.987 and 1.01 | S. cerevisiae deletion strains, locus YNR049C, strain mso1, active compounds read low 1 | S. cerevisiae deletion strains, locus YNR052C, strain pop2, active compounds read low 0.979 | S. cerevisiae deletion strains, locus YOL006C, strain TOP1, active compounds read low 1.01 | S. cerevisiae deletion strains, locus YOL012C, strain htz1 0.756 | S. cerevisiae deletion strains, locus YOL147C, strain pex11, active compounds read low 0.985 | S. cerevisiae deletion strains, locus YOR001W, strain rrp6, active compounds read low 1.03 | S. cerevisiae deletion strains, locus YOR061W, strain CKA2, active compounds read low 0.992 | S. cerevisiae deletion strains, locus YOR069W, strain VPS5, active compounds read low 0.99 | S. cerevisiae deletion strains, locus YOR070C, strain gyp1, active compounds read low 0.999 | S. cerevisiae deletion strains, locus YOR080W, strain dia2, active compounds read low 1 | S. cerevisiae deletion strains, locus YOR083W, strain WHI5 (second series), active compounds read low 0.995 | S. cerevisiae deletion strains, locus YOR083W, strain WHI5, active compounds read low 0.999 | S. cerevisiae deletion strains, locus YOR106W, strain vam3, active compounds read low 0.99 | S. cerevisiae deletion strains, locus YOR136W, strain idh2, active compounds read low 0.986 | S. cerevisiae deletion strains, locus YOR144C, strain elg1, active compounds read low 0.97 | S. cerevisiae deletion strains, locus YOR184W, strain ser1, active compounds read low 0.968 | S. cerevisiae deletion strains, locus YOR231W, strain MKK1, active compounds read low 0.971 | S. cerevisiae deletion strains, locus YOR265W, strain rbl2, active compounds read low 0.997 | S. cerevisiae deletion strains, locus YOR270C, strain vph1, active compounds read low 1.04 | S. cerevisiae deletion strains, locus YOR290C, strain snf2, active compounds read low 0.982 | S. cerevisiae deletion strains, locus YOR316C, strain cot1, active compounds read low 0.989 | S. cerevisiae deletion strains, locus YPL051W, strain arl3, active compounds read low 1.03 | S. cerevisiae deletion strains, locus YPL055C, strain LGE1, active compounds read low 0.972 and 1.02 | S. cerevisiae deletion strains, locus YPL078C, strain atp4, active compounds read low 0.981 | S. cerevisiae deletion strains, locus YPL106C, strain sse1, active compounds read low 1.04 | S. cerevisiae deletion strains, locus YPL240C, strain hsp82, active compounds read low 1.01 | S. cerevisiae deletion strains, locus YPL241C, strain CIN2, active compounds read low 0.941 | S. cerevisiae deletion strains, locus YPL256C, strain CLN2, active compounds read low 0.991 | S. cerevisiae deletion strains, locus YPR119W, strain clb2, active compounds read low 0.993 | S. cerevisiae deletion strains, locus YPR141C, strain kar3, active compounds read low 0.979 | S. cerevisiae deletion strains, locus YPR163C, strain tif3, active compounds read low 0.986 | S. cerevisiae deletion strains, locus YPR167C, strain met16, active compounds read low 0.996 | S. cerevisiae deletion strains, strain wtn01, active compounds read low 1.01 | S. cerevisiae strains, strain wild type, active compounds read low 0.999
